# AMA1 RON2 block: disrupts binding of P. falciparum AMA1 to RON2. AlphaScreen AMA1-biotinylated RON2 peptide binding. Potency, µM (doses to about 58.2 µM), usual class: inhibitors. 360,000 compounds, 0.2% hits. AID 720542; further: nearly all actives have a fitted effect of over 45% in size
#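 AMA1 (3D7) with his tag at 25 nM final met compounds first, then biotinylated RON2 peptide at 25 nM; detection used donor plus acceptor beads, 10 µg/mL apiece, read by AlphaScreen after 30 min at room temperature.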
# Pf growth 96h: P. falciparum growth inhibition at 96 hours; 320,000 compounds, 6.9% hits; AID 504834; Potency, µM (top dose mostly 28.7 µM), hits mostly inhibitors; P. falciparum luciferase reporter growth, 96 h
#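 Readout is luminescence from an integrated firefly luciferase in P. falciparum. Red cells, 2% hematocrit and 0.05% parasitemia final, were cultured with compound through two parasite generations (96 hours) at 37 C, 5% CO2.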
# HCV inh: inhibitors of hepatitis C virus infection. Huh7.5.1 HCVcc-Cre infection, luciferase reporter, 44 h. Potency, µM (titrated, usually from 41.8 µM), usual class: inhibitors. 340,000 compounds, 3.4% hits. AID 651820
#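 Cells (1,000/well) were plated 4 h before compound, then infected with HCVcc-Cre virus (~0.5 moi). After 44 h further culture, infection was read as luciferase luminescence following a 15 min substrate incubation at room temperature.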
# Pf growth 48h: inhibits P. falciparum growth in the first generation, 48 h. P. falciparum luciferase growth in erythrocytes, 48 h. Potency, µM (doses to about 28.7 µM), most hits filed as inhibitors. 310,000 compounds, 5.9% hits
#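 Cell-based growth assay: transgenic P. falciparum expressing firefly luciferase, cultured in red cells within RPMI 1640 containing 0.5% w/v Albumax, 24 mM bicarbonate and gentamycin. A drop in luciferase activity indicates inhibition.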
# A number is an active result; . = inactive; ? = inconclusive; / = no result shown; [ ] = remark or other dose. A selection: hits, their analogues and other compounds. The true share with any hit is near 11%. The call rests on the fitted dose curve; in most records, active means well fitted curve in the direction sought with a large enough effect; inconclusive means small, poorly fitted or top-dose-only effect, or another doubt; inactive means no such curve, though single readings can be large; an effect the other way counts as inactive or inconclusive.
SMILES,AMA1 RON2 block,Pf growth 96h,HCV inh,Pf growth 48h
c1cncc(Nc2nc(-c3cccnc3)cs2)c1,.,/,?,.
O=C(Nc1ccccc1C(=O)NC1CC1)c1ccccc1,.,.,.,.
CCc1nc(N)nc(N)c1-c1ccc(N(C)Cc2ccccc2)c([N+](=O)[O-])c1,.,/,?,/
Cc1ccc(S(=O)(=O)N2CCOC2CNC(=O)C(=O)NCCN2CCOCC2)cc1 (stereo not given),.,.,.,.
CCN(Cc1nc2ccccc2c(=O)[nH]1)C(=O)c1cc(C2CC2)nn1-c1ccccc1,.,9.28µM,?,?
CCN(C(=O)COC(=O)c1cc(C)oc1C)c1c(N)n(Cc2ccccc2)c(=O)[nH]c1=O,.,.,.,?
CCN(Cc1nc2ccccc2c(=O)[nH]1)C(=O)C1CC(=O)N(c2cccc3ccccc23)C1 (stereo not given),.,?,.,10.4µM
Cc1ccc2[nH]c(=O)c3cc(C(=O)N(C)C4CCCCC4)sc3c2c1,.,?,.,?
COC(=O)C1=C(c2ccc(OC(F)(F)F)cc2)C[C@@H]2CC[C@H]1N2C(=O)NCCOc1ccccc1Cl,.,?,?,10.4µM
O=c1[nH]c2c(cc1CNCCN1CCOCC1)c(-c1cccc(F)c1)nn2-c1ccccc1,/,.,/,2.08µM
OCCC1CN(CCCc2ccccc2)CCN1Cc1ccccc1 (stereo not given),.,.,.,.
COc1ccc(N=NC2C(=O)N(c3ccccc3)N=C2C)cc1 (stereo not given),.,2.6µM,?,.
COc1ccc(CCN(Cc2nc3ccccc3c(=O)[nH]2)C(=O)c2ccco2)cc1,.,.,.,?
Cc1ccc(OCC(=O)OCCN2C(=O)c3ccccc3C2=O)cc1C,.,1.9µM,.,.
O=C(Nc1cccc(Cl)c1)c1csc(-c2ccccc2)n1,.,.,.,.
C[C@@H](O)[C@@H]1C(=O)N2C(C(=O)O)=C([C@H]3CCCO3)S[C@H]12,/,.,/,.
O=C(CSc1nncn1-c1ccccc1F)NC1CC1,.,/,.,/
Cc1cccc2cc3c(nc12)SC(=NCC1CCCO1)N(Cc1ccco1)C3 (stereo not given),.,.,?,4.1µM
O=C(CSc1nnc(-c2ccc(O)cc2)o1)Nc1ccccc1Br,.,?,.,.
CC(=O)Oc1c(C)c2c3c(c1OC(C)=O)[C@@H](C)CC[C@@H]3[C@@H](C)C[C@H]2C=C(C)C,.,?,.,11.7µM
OCCC1CN(Cc2ccon2)CCN1CCc1ccccc1 (stereo not given),.,13.1µM,.,.
CCc1cccc(C)c1NC(=O)COC(=O)c1c2c(nc3ccccc13)/C(=C\c1cccs1)CCC2,.,10.4µM,1.12µM,13.1µM
CC1=CC2=NC(=O)/C(=C\c3cc(C)n(-c4ccc(F)cc4)c3C)C(=N)N2O1,.,?,?,4.65µM
CC[N+](C)(CC)CCC(c1ccccc1)C1CCCCC1 (stereo not given),.,?,.,6.57µM
CC(=O)Nc1cccc(Oc2nc(NCCN(C)C)nc3ccsc23)c1,.,/,/,/
SMILES,AMA1 RON2 block,Pf growth 96h,HCV inh,Pf growth 48h
COc1ccccc1NC(=O)Cn1c(CCC(=O)O)ccc1-c1ccccc1,.,.,.,.
COc1cc(C(=O)OCCc2cc3ccccc3c(=O)o2)cc(OC)c1OC,.,?,3.5µM,?
CC(=O)c1ccc(-c2ccc(C(=O)N(C)Cc3nc4ccccc4c(=O)[nH]3)o2)cc1,.,?,7.08µM,?
Cc1ccc(NC(=O)Cn2cc(S(=O)(=O)c3ccccc3)c(=O)c3cc(F)ccc32)cc1,.,.,.[8.37 µM],.
CCC(CC)NC(=O)CCCSc1nc2ccccc2[nH]1,.,.,.,.
O=C(COc1ccc(F)cc1Br)Nc1ccccc1N1CCCC1,.,/,/,/
O=C(c1cccc(F)c1)N(Cc1nc2ccccc2c(=O)[nH]1)C1CCCC1,.,?,.,6.57µM
CCOC(=O)c1c(C)n(Cc2ccco2)c2c1cc(O)c1ccccc12,.,/,.,3.7µM
COc1ccc(C)cc1NC(=O)c1ccccc1NS(=O)(=O)c1ccc(Cl)s1,.,?,?,?
CCOc1cc(/C=N/n2cnnc2)ccc1O,.,.,.,.
C[C@H](CO)N1C[C@H](C)[C@@H](CN(C)S(=O)(=O)c2cn(C)cn2)Oc2ccc(NC(=O)C3CCCCC3)cc2C1=O,.,/,.,/
COc1ccc(CN2CCN(CCc3ccccc3)C(CCO)C2)cc1Cn1cncn1 (stereo not given),.,?,.,5.22µM
COc1ccc(/C=N/N=C/c2ccc(OC)c(O)c2)cc1O,.,.,.,?
CCN(CC)c1ccc2cc(S(=O)(=O)c3ccc(Cl)cc3)c(=O)oc2c1,.,13µM,.[8.37 µM],?
COCCCN1CCN(C2Cc3ccccc3Sc3ccc(Cl)cc32)CC1 (stereo not given),.,?,.,?
CCOc1ccc(N(CCCCO)C(=S)NC(=O)c2ccc(C)c(Br)c2)cc1,.,.,.,.
CC(C)Oc1ccc(C(=O)NCCCNC(=O)c2ccccn2)cc1,.,.,.,.
CCOc1ccccc1Nc1nc(-c2cccnc2)cs1,.,.,10µM,13µM
O=c1c2ccccc2nc(CNc2ccccc2)n1-c1ccccc1,.,7.38µM,.,?
CC(=O)c1c(C)[nH]c(C(=O)Nc2ccc(Cl)c(S(=O)(=O)N3CCOCC3)c2)c1C,.,4.1µM,?,4.1µM
O=P(O)(O)OP(=O)(O)OP(=O)(O)O,/,.,/,.
Cn1c(=O)cc(SCC(=O)NCC2COc3ccccc3O2)c2ccccc21 (stereo not given),.,2.9µM,.,.
CC1(C)CC(=O)C2=C(C1)OC1=C(C(=O)CC(C)(C)C1)C2c1ccc(O)cc1O,.,10.4µM,?,11.7µM
Cc1c(OC(C)C(=O)NCc2ccccn2)ccc2c3c(c(=O)oc12)CCC3 (stereo not given),.,?,?,?
COc1ccc(NC(=O)CN(C)C(=O)c2cccc(S(=O)(=O)N3CCCc4ccccc43)c2)cc1,.,?,?,13µM
O=C(N/N=C/c1cc([N+](=O)[O-])ccc1O)c1cc(-c2ccccc2)nc2ccccc12,.,.,?,2.9µM
CC(=O)Nc1sc(C)c(C)c1C(=O)OCC(=O)N(C)c1c(N)n(Cc2ccccc2)c(=O)[nH]c1=O,.,.,.,?
CCOc1ccc(NS(=O)(=O)c2ccc(C(=O)NCC3(N(C)C)CCCCC3)cc2)cc1,.,9.3µM,?,8.3µM
